HTR5A ag = HTR5A agonists in luminescence cell assay, primary screen, counter-screen for OPRM1-OPRD1 heterodimer agonist project, full-deck HTS; AID 504692, 2011; cell-based; 340,000 compounds, 0.61% hits; 5-hydroxytryptamine receptor 5A (Homo sapiens), P47898; activation, % at 9.3 µM; in the data active = activation mostly above about 9.5%, no sharp cut-off; inactive = mostly below about 7.6%;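 also: 0% = cells with vehicle only and 100% = reference agonist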
HTR5A inv ag = HTR5A inverse agonists in luminescence cell assay, primary screen, counter-screen for OPRM1-OPRD1 heterodimer inverse agonist project, full-deck HTS; 5-hydroxytryptamine receptor 5A (Homo sapiens), P47898; HTR5A cell line, inverse agonism; inhibition, % at 9.3 µM; 340,000 compounds, 0.083% hits; AID 504634, 2011; in the data active = inhibition mostly above about 23%, no sharp cut-off; inactive = mostly below about 18%;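 also: 0% = cells with DMSO and 100% = no-cell wells with DMSO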
MOR-DOR inv ag = inverse agonists of MOR-DOR heterodimerization, primary screen, cell-based, luminescence | AID 504357, 2011 | 340,000 compounds, 0.21% hits | cell-based MOR-DOR heterodimer luminescence, inverse agonism | inhibition, % at 9.3 µM | Mu-type opioid receptor (Homo sapiens) + Delta-type opioid receptor (Homo sapiens), …; in the data active = inhibition above about 22%, passing the limit was not always enough;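 also: 0% = cells with DMSO and 100% = wells without cells with DMSO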
MOR-DOR ag = agonists of OPRM1-OPRD1 heterodimerization, primary screen, cell-based, luminescence; Mu-type opioid receptor (Homo sapiens) + Delta-type opioid receptor (Homo sapiens), …; cells; 340,000 compounds, 0.3% hits; AID 504326, 2011; activation, % at 9.3 µM; in the data active = activation above about 18%;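 also: 0% = vehicle-treated cells and 100% = reference agonist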
m5-HT2A agonist = mouse Htr2a agonists via beta-arrestin recruitment, primary screen, cell-based, luminescence. 5-hydroxytryptamine receptor 2A (Mus musculus), P35363. CHO-K1 mHTR2A beta-arrestin complementation; percent of 30 µM serotonin response. activation, % at 7.6 µM. 360,000 compounds, 0.66% hits. AID 624169, 2012;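 active = activation above a run cutoff, the mean activation of all tested compounds plus 3 SD, cut at about 14% in these data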;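 also: 0% = plate median of compound wells and 100% = 30 µM serotonin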
sPLA2-III inh = human group III sPLA2 inhibitors, primary screen, biochemical, QFRET, BODIPY PC-A2 liposome substrate | QFRET BODIPY PC-A2 liposome hydrolysis, fluorescence | AID 743126, 2013 | Group 3 secretory phospholipase A2 (Homo sapiens), Q9NZ20 | inhibition, % at 12.2 µM | 370,000 compounds, 0.56% hits;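 active = inhibition above mean plus 3 SD of compounds lying within the high and low control bounds, cut at about 19% in these data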;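 also: 0% = median of test compound wells and 100% = no enzyme DMSO wells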
Target sequence (Q9NZ20 whole entry, looked up): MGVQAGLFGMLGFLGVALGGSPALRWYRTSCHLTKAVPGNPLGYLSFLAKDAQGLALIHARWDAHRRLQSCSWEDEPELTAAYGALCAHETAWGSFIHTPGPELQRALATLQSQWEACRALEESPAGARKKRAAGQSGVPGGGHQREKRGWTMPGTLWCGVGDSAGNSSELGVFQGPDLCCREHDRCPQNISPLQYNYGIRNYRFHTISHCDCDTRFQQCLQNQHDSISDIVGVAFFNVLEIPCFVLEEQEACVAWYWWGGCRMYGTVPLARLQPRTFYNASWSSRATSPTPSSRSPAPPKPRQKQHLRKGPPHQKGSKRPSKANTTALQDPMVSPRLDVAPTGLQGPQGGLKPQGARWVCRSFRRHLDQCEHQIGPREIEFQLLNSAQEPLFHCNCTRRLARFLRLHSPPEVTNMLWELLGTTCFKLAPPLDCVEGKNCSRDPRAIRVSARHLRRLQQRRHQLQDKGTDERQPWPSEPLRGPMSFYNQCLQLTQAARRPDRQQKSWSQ
sPLA2 confirm = human group III sPLA2 inhibitors, confirmation, biochemical, QFRET, triplicate; recombinant hGIII-sPLA2, BODIPY PC-A2 QFRET fluorescence; shares compounds with sPLA2-III inh; 2,000 compounds, 34% hits; inhibition, % at 12.2 µM;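 active = mean inhibition across triplicates above the hit cutoff set in the earlier primary screen, cut at about 19% in these data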;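 also: 0% = enzyme with DMSO and 100% = DMSO wells lacking enzyme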
535nm interf = 535nm fluorescence optical interference, confirmation, artefact control for HGIII-sPLA2 inhibitor project, biochemical, QFRET; shares compounds with sPLA2-III inh; BODIPY FL product fluorescence interference; inhibition, % at 12.2 µM; 2,000 compounds, 8.5% hits; AID 743282, 2014;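 active = average inhibition above the solvent-only control mean plus 3 SD, cut at about 6% in these data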;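 also: 0% = DMSO with substrate plus product and 100% = DMSO with substrate alone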
535nm interf DR = 535nm fluorescence optical interference, dose response, artefact control for HGIII-sPLA2 inhibitor project, biochemical, QFRET | 240 tested, under 10 active | IC50, µM | BODIPY FL product fluorescence interference, cell-free | shares compounds with sPLA2-III inh;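 active = IC50 at or below 10 µM; inactive = IC50 above 10 µM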
Active calls of the source: *; . = no result shown. The list is not random: actives were taken first. Their share in the collection is about 2.2%.

SMILES	HTR5A ag	HTR5A inv ag	MOR-DOR inv ag	MOR-DOR ag	m5-HT2A agonist	sPLA2-III inh	sPLA2 confirm	535nm interf	others
Cc1cccc(N2CCN(C(=O)c3cccc(NC4=NC5CS(=O)(=O)CC5S4)c3)CC2)c1C (stereo not given)	2.2	-23.8	3.4	-0.6	-2.9	-1.4	.	.
O=C(CCCCCn1c(=S)[nH]c2cc3c(cc2c1=O)OCO3)N1CCN(c2ccccc2)CC1	-0.4	1.4	-2.7	0.5	7.1	2.9	.	.
CCn1c(SCC(=O)Nc2ccccc2-c2ccccc2)nnc1-c1ccc(Cl)cc1	.	.	.	.	.	-8.5	.	.
COc1ccc(NC(=O)Nc2nnc(-c3cccs3)s2)cc1	0.9	-2.9	-7.0	1.3	8.6	-0.5	.	.
Cc1ccc(C2CCN(C(=S)NC(C)C)C2)cc1 (stereo not given)	-1.4	2.5	0.5	-0.1	-2.9	22.6*	17.9	-7.3
C=CCNC(=O)CNS(=O)(=O)c1ccc(F)cc1	-1.5	-6.4	11.6	-2.5	1.6	20.2*	-0.2	-4.2
CN(C)S(=O)(=O)c1cccc(NC(=S)NNC(=O)c2cc3ccccc3cc2O)c1	1.8	-6.4	2.9	-0.6	-1.6	37.1*	35.9*	13.2*
NNC(=O)/C(=N/Nc1ccccc1)S(=O)(=O)c1ccc(Cl)cc1	9.9	9.8	-12.4	2.4	-0.4	34.8*	46.5*	2.4	535nm interf DR=>122
Nc1ccc(O)c2c(=O)cc(-c3ccccc3Cl)oc12	-1.6	-14.9	15.4	-2.8	-7.5	27.2*	42.1*	-1.9
O=S1(=O)c2ccc(Br)cc2OC[C@@H](c2ccccc2)N1Cc1cn(CCC2OCCCO2)nn1	.	.	.	.	.	5.5	.	.
CCOC(=O)c1cccc(NC(=O)CN(C)S(=O)(=O)c2ccc(Br)s2)c1	.	.	.	.	.	-15.1	.	.
C=CCNC1=C(Cl)C(=O)N(Cc2ccccc2)C1=O	3.2	-17.6	0.3	-0.1	9.2	-0.5	.	.
O=C(Nc1nc(-c2ccccn2)cs1)c1ccc(Cl)s1	0.3	-0.9	21.5	-4.2	4.0	27.4*	24.3*	-2.7
CC(C)CNc1cccc2c1S(=O)(=O)N(Cc1cn(Cc3ccc(C(F)(F)F)cc3)nn1)Cc1ccccc1O2	.	.	.	.	.	-10.3	.	.
O=C(NC(=S)NNC(=O)c1ccccc1O)c1ccco1	9.0	-10.4	7.3	-1.4	10.7	27.6*	19.0	-4.7
O=C(Nc1nc(-c2ccccn2)cs1)c1ncc(Cl)c(Cl)c1Cl	-0.7	5.5	6.1	-1.1	3.5	26.8*	21.2*	0.6
CCN(CC)S(=O)(=O)c1ccc(Cl)c(NC(=O)COc2ccc3c(C)cc(=O)oc3c2)c1	-0.6	-16.8	5.5	-1.1	-2.1	20.6*	-2.0	-11.7
Cc1ccn2c(C(=O)NN=C3CCCCCCC3)c(C)nc2c1	-3.8	9.8	10.1	-2.2	4.6	8.1	.	.
COc1ccc(C)cc1NC(=O)Nc1cnccn1	-3.8	9.4	0.5	-0.1	1.6	-1.6	.	.
COc1cccc(C(=O)Nc2c[nH]c(=O)[nH]c2=O)c1	0.8	6.0	12.9	-2.4	0.1	21.1*	2.8	-5.2
O=C(CN(C(=O)c1csnn1)c1ccc(Cl)cc1)NCc1ccc2c(c1)OCO2	-2.5	-13.8	4.3	-0.5	0.9	-2.3	.	.
COC1C(O)CCC2(CO2)C1C1(C)OC1CC=C(C)C (stereo not given)	.	.	.	.	.	-1.1	.	.
C=CC[C@]12C[C@@]3(O[C@H](c4ccc(C(F)(F)F)cc4)N=C3C[C@H](c3ccc(OC)cc3)[C@H]1C)N(Cc1ccncc1)C2=O	.	.	.	.	.	-4.2	.	.
CCn1c(=O)c(C(=O)CN2CCN(S(=O)(=O)c3ccccc3)CC2)c(N)n(Cc2ccccc2)c1=O	3.1	28.4	6.7	-1.4	1.6	-25.5	.	.
CCc1ccc(CCNC(=O)OCCCN2CCC3(CCC(C)CC3)C2=O)cc1 (stereo not given)	.	.	.	.	.	-7.5	.	.
SMILES	HTR5A ag	HTR5A inv ag	MOR-DOR inv ag	MOR-DOR ag	m5-HT2A agonist	sPLA2-III inh	sPLA2 confirm	535nm interf	others
CCCCCCn1c(-c2ccc(Cl)cc2Cl)csc1=Nc1ccccc1	.	.	.	.	.	0.7	.	.
O=C(NN=Cc1c(O)ccc2ccccc12)c1ccc2c(c1)OCO2	4.4	-12.0	-16.8	4.5	9.9	37.2*	8.1	-5.7
CCCc1cc(C(=O)NNC(=S)NCC2CCCO2)cs1 (stereo not given)	4.3	-12.5	25.6	-4.8	-4.1	22.6*	11.7	3.1
CC(C1=CCCCC1)c1cnn(C)c1 (stereo not given)	.	.	.	.	.	2.3	.	.
O=c1cc(-c2ccccc2Cl)oc2cc(O)cc(O)c12	-1.4	3.6	-27.2	5.0	-4.7	-7.2	.	.
CC(C)CN1C(=O)N2CCc3ccccc3C2CS1(=O)=O (stereo not given)	.	.	.	.	.	3.0	.	.
CSc1cccc(NC(=S)N2CCC(N(C)C3CCCC3)CC2)c1	7.3	-21.7	5.7	-1.1	3.6	19.4*	10.5	-16.8
O=C(Nc1nc(-c2ccccn2)cs1)c1cc2ccccc2o1	2.3	-6.3	14.9	-2.7	-3.9	30.6*	19.3*	-3.5
COc1cccc(COc2ccc3c(C)cc(=O)oc3c2)c1	1.1	-4.3	4.5	-0.8	-1.8	-0.5	.	.
COC(=O)[C@H](CC(C)C)N1Cc2nnn(Cc3ccccc3)c2-c2ccccc2S1(=O)=O	.	.	.	.	.	-8.4	.	.
CCCSc1nc2c([nH]1)c(=O)n(C)c(=S)n2C	5.9	-22.7	5.6	-1.1	0.0	19.7*	6.7	1.1
Nc1ccc(C(=O)N/N=C\c2cc(N=Nc3cccc4ccccc34)ccc2O)cc1	-7.3	26.7	-7.8	1.5	-1.2	34.0*	37.8*	8.2*
COc1ccccc1/C=C/C=N/n1c(-c2cc(-c3ccccc3)n[nH]2)n[nH]c1=S	0.6	9.3	-11.9	2.4	0.7	20.6*	-25.7	9.5*
CC(C)C[C@H](NC(=O)c1cccs1)C(=O)N1CCC[C@H]1C(=O)NCc1ccccc1	.	.	.	.	.	7.6	.	.
CC(=O)Nc1ccc(NC(C)=C(C#N)C#N)cc1	-2.3	17.0	6.9	-1.1	0.9	19.7*	-1.5	-2.6

Assay outcomes: PubChem, The Scripps Research Institute Molecular Screening Center
